Molecules are shown by their SMILES. The whole screen tested about 2,400 compounds, of which about 220 (9.2%) were called active. The sample holds actives, similar compounds and a random draw of the others, so the mix is not that of the screen. Values without a mark were called inactive.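 How the source made its calls: active means signal change above the mean of dofetilide-free buffer controls plus 3 SD, so a positive margin; inactive means the rest.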

The assay in a line: thallium signal changes without hERG – cell-based, CHO-K1 parental line, FluxOR thallium flux, counter-screen for hERG block protection project, confirmation (AID 1839).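 Further: compounds applied alone with no dofetilide to cells lacking hERG.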 The note with it: CHO-K1 parental cells, FluxOR thallium flux fluorescence; at 10 µM.
In the case of `CC(NC(=O)CCCn1cc([N+](=O)[O-])cn1)c1ccccc1` (stereo unspecified), the signal change vs control minus 3*SD hit threshold (margin above threshold, higher = more increase) was -29.8%.

Consider `Cc1nnc2ccc(-c3cccc(NC(=O)c4ccc(Cl)nc4)c3)nn12`, for which the signal change vs control minus 3*SD hit threshold (margin above threshold, higher = more increase) was -41.7%.

Consider `Cc1ccc(C(C)NC(=S)NC2CCCCC2)cc1C` (stereo unspecified), for which the signal change vs control minus 3*SD hit threshold (margin above threshold, higher = more increase) is 1% (active).

For `CCOC(=O)C1=C(c2ccccc2)NC(=O)NC1c1ccc(OC)c(OC)c1` (stereo unspecified), the signal change vs control minus 3*SD hit threshold (margin above threshold, higher = more increase) is -32.6%.

Regarding `CC(C)n1c(=S)[nH]c2scc(-c3cccs3)c2c1=O`, the signal change vs control minus 3*SD hit threshold (margin above threshold, higher = more increase) was 28.9% (active).

In the case of `c1ccc(SSc2ccccn2)nc1`, the signal change vs control minus 3*SD hit threshold (margin above threshold, higher = more increase) is -36.9%.

Take `Cc1cc(NC(=O)CCCn2cnc([N+](=O)[O-])n2)no1`: the signal change vs control minus 3*SD hit threshold (margin above threshold, higher = more increase) is -28.2%.

`COc1ccc(C(=O)N(CN2CCCC2=O)c2ccc(C)cc2)cc1`: the signal change vs control minus 3*SD hit threshold (margin above threshold, higher = more increase) was -4.3%.

Turning to `COc1ccc(NC(=O)CSCC(=O)Oc2c(OC)cccc2OC)cc1`, the signal change vs control minus 3*SD hit threshold (margin above threshold, higher = more increase) is -30.4%.

For `COc1ccccc1C(=O)NC(=S)NNC(=O)c1sc2ccccc2c1Cl`, the signal change vs control minus 3*SD hit threshold (margin above threshold, higher = more increase) is 23.2% (active).

Regarding `O=c1c2cc(Br)ccc2nc(-c2cccc(Cl)c2)n1O`, the signal change vs control minus 3*SD hit threshold (margin above threshold, higher = more increase) is 45.7% (active).

Take `O=C(CCN1C(=O)/C(=C\C=C\c2ccccc2)SC1=S)Nc1cccc(C(=O)O)c1`: the signal change vs control minus 3*SD hit threshold (margin above threshold, higher = more increase) was -27.2%.

On to `COc1ccccc1C(=O)Nc1ccnn1C1CCN(C(=O)c2ccoc2C)CC1`, for which the signal change vs control minus 3*SD hit threshold (margin above threshold, higher = more increase) was -41.5%.

On to `Cc1cccc(C(=O)NC(=S)N(C)C2CCCCC2)c1`, for which the signal change vs control minus 3*SD hit threshold (margin above threshold, higher = more increase) is -9.9%.

For `Cc1sc2ncnc(SCC(=O)c3ccc(O)cc3O)c2c1C`, the signal change vs control minus 3*SD hit threshold (margin above threshold, higher = more increase) was -22.1%.

Consider `O=C(NC(=S)Nc1ccccc1)c1cncc(C#Cc2ccccc2)c1`, for which the signal change vs control minus 3*SD hit threshold (margin above threshold, higher = more increase) was -27.9%.

Regarding `O=C(Cc1cccs1)Nn1c(Cc2cccs2)nc2ccccc2c1=O`, the signal change vs control minus 3*SD hit threshold (margin above threshold, higher = more increase) is -15.1%.

With `Cc1[nH]c(=S)sc1Cc1ccc(Cl)c(Cl)c1`, the signal change vs control minus 3*SD hit threshold (margin above threshold, higher = more increase) is -29.6%.

With `CC(C)(C)c1cc(C(=O)NNC(=O)c2ccc(Cl)cc2)no1`, the signal change vs control minus 3*SD hit threshold (margin above threshold, higher = more increase) was -1.2%.

As for `CCOC(=O)c1sc(NC(=S)NC(=O)c2ccc(OC)cc2)nc1C`, the signal change vs control minus 3*SD hit threshold (margin above threshold, higher = more increase) was -23.3%.

Take `CC1CCc2c(sc3[nH]c(=S)n(C)c(=O)c23)C1` (stereo unspecified): the signal change vs control minus 3*SD hit threshold (margin above threshold, higher = more increase) was 23.8% (active).

Take `Cc1cccc(-n2c(=S)[nH]c3sc4c(c3c2=O)CCc2ccccc2-4)c1`: the signal change vs control minus 3*SD hit threshold (margin above threshold, higher = more increase) was -27.1%.

Take `Cc1ccc(OCC(=O)NC(=S)Nc2ccc(Br)cn2)cc1`: the signal change vs control minus 3*SD hit threshold (margin above threshold, higher = more increase) is -4.8%.

In the case of `CCOC(=O)NC(=S)Nc1ccc(C(C)(C)C)cc1Br`, the signal change vs control minus 3*SD hit threshold (margin above threshold, higher = more increase) was -0.4%.

For `Cc1ccc(-c2n[nH]c(=S)nc2-c2ccc(C)cc2)cc1`, the signal change vs control minus 3*SD hit threshold (margin above threshold, higher = more increase) was -27.5%.

Consider `Cc1ccccc1C(=O)NNC(=O)c1cccc([N+](=O)[O-])c1`, for which the signal change vs control minus 3*SD hit threshold (margin above threshold, higher = more increase) was -30%.

On to `O=C(Nc1ncc(Br)s1)C(Cc1ccccc1)n1cccc1` (stereo unspecified), for which the signal change vs control minus 3*SD hit threshold (margin above threshold, higher = more increase) was 6.9% (active).

In the case of `CCCCn1c(=S)[nH]c2ccccc2c1=O`, the signal change vs control minus 3*SD hit threshold (margin above threshold, higher = more increase) is -18.2%.

On to `Cc1ccccc1NC(=O)CN1C(=O)S/C(=C\c2ccc(-c3cccc(C(=O)O)c3C)o2)C1=O`, for which the signal change vs control minus 3*SD hit threshold (margin above threshold, higher = more increase) is -33.5%.

As for `CSC1=C(C#N)C(CC(C)C)C2=C(CCCC2=O)N1` (stereo unspecified), the signal change vs control minus 3*SD hit threshold (margin above threshold, higher = more increase) was -26.3%.

With `N=C1S/C(=C\c2ccc(-c3cccc(Cl)c3)o2)C(=O)N1c1nccs1`, the signal change vs control minus 3*SD hit threshold (margin above threshold, higher = more increase) is -18.8%.

Consider `O=C(NC(=S)N1CCCc2ccccc21)c1ccccc1`, for which the signal change vs control minus 3*SD hit threshold (margin above threshold, higher = more increase) is -30.8%.

For the compound `CN(C(=S)NC(=O)c1ccccc1)C1CCCCC1`, the signal change vs control minus 3*SD hit threshold (margin above threshold, higher = more increase) is -23.6%.

With `CCOc1ccc(-c2c(=O)n(O)c3ccccc3[n+]2[O-])cc1`, the signal change vs control minus 3*SD hit threshold (margin above threshold, higher = more increase) is 19.7% (active).

For `Cc1ccc(/C(O)=C2\C(=O)C(=O)N(Cc3cccnc3)C2c2ccccc2[N+](=O)[O-])cc1` (stereo unspecified), the signal change vs control minus 3*SD hit threshold (margin above threshold, higher = more increase) was -21.1%.

With `Cc1cc(C)nc(SCc2nnc(SCC(=O)Nc3nc(-c4ccccc4)cs3)n2-c2ccccc2)n1`, the signal change vs control minus 3*SD hit threshold (margin above threshold, higher = more increase) is -32%.

In the case of `Cc1[nH]n(-c2ccccc2)c(=O)c1N=Nc1ccc(C(N)=O)cc1`, the signal change vs control minus 3*SD hit threshold (margin above threshold, higher = more increase) was -43.3%.

Turning to `CC(CCc1ccccc1)NC(=S)NC(=O)c1ccco1` (stereo unspecified), the signal change vs control minus 3*SD hit threshold (margin above threshold, higher = more increase) was 0%.

As to `O=C(O)Cc1cc(I)c(Oc2ccc(O)c(I)c2)c(I)c1`, the signal change vs control minus 3*SD hit threshold (margin above threshold, higher = more increase) is 7.3% (active).

As to `CC(Oc1ccc(Br)cc1)c1nc2c3ccccc3nc(=S)n2[nH]1` (stereo unspecified), the signal change vs control minus 3*SD hit threshold (margin above threshold, higher = more increase) is -25%.

Consider `CCC1(C(=O)O)NC(c2cc(OC)ccc2O)C2C(=O)N(Cc3ccccc3)C(=O)C21` (stereo unspecified), for which the signal change vs control minus 3*SD hit threshold (margin above threshold, higher = more increase) is -29.6%.

The values above are taken from PubChem BioAssay AID1839 (Johns Hopkins Ion Channel Center, 2009).
